Holding throughout (assay): NCI-60 one-dose screen, 48 h (100 = growth as untreated, 0 = no growth, -100 = all killed)
What all share (conditions): 10 µM unless noted

For experiment [1], the system named is RPMI-8226 leukemia.
In experiment [2] the test system is OVCAR-8 ovarian.
In experiment [3] the test system is OVCAR-5 ovarian.
Experiment [4] has as its system OVCAR-4 ovarian.
Experiment [5] has as its system SK-OV-3 ovarian.
Experiment [6] concerns IGROV1 ovarian.
In experiment [7] the test system is OVCAR-3 ovarian.
The test system of experiment [8] is HS 578T breast.
In experiment [9] the test system is NCI/ADR-RES ovarian.
For experiment [10], the system named is T-47D breast.
Experiment [11] concerns BT-549 breast.
The test system of experiment [12] is MDA-MB-435 melanoma.
Experiment [13] deals with SW-620 colon.
Experiment [14] has as its system MCF7 breast.
Experiment [15] deals with HCT-116 colon.
The subject of experiment [16] is HCC-2998 colon.
In experiment [17] the test system is KM12 colon.

Each structure is given as a SMILES string. About 83,000 compounds went through this panel and 20% of them were active in at least one assay; those are over-represented in the sample as a whole.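 48-hour exposure, single concentration, 96-well plates; percent growth endpoint where 0 means no net growth. Active: below 10.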 Values without a mark were called inactive. Activity calls are given as the source filed them.

As to `COC(=O)CCc1n(Cc2ccc3ccccc3c2)c2ccccc2[n+]1Cc1ccc2ccccc2c1`, the growth in experiment [1] is -21.3% (active); in [2], 6.77% (active); in experiment [3] it was 18%; in [4] it was 7.13% (active); in [5] it was 10.8%; in [6], -26.4% (active). Also, the growth in experiment [7] is -14.2% (active); in experiment [8], 25%; in [9] it was 100%; in experiment [10], -0.425% (active); in experiment [11] it was -7.25% (active); in experiment [12] it was -13.5% (active). For the same compound, the growth was 12.1% in [13]; 1.95% (active) in [14]; 0.405% (active) in experiment [15]; -2.47% (active) in [16]; -58.7% (active) in experiment [17].
For the compound `COc1cc(C(=O)N2CCN(c3ccccc3OC)CC2)c(NC(=O)c2cnccn2)cc1OCc1ccccc1`, the growth in [1] was 65.9%; in experiment [2], 91.1%; in experiment [3], 90.8%; in experiment [4] it was 79%; in [5] it was 90.2%; in [6], 63.9%. Besides, the growth was 92.7% in experiment [7]; 103% in [8]; 78.9% in experiment [9]; 66.8% in [10]; 97.6% in experiment [11]; 95.1% in experiment [12]. Moreover, the growth in experiment [13] is 101%; in experiment [14], 109%; in experiment [15], 87.8%; in experiment [16], 87.3%; in experiment [17] it was 90.7%.
`Cc1ccn2c3c(c(C(=O)O)c2c1)C(=O)c1ccccc1C3=O`: the growth in experiment [1] is 90.6%; in experiment [2], 80.1%; in [3], 121%; in experiment [4], 69.9%; in experiment [5], 98.3%; in [6] it was 81.3%. Besides, the growth in [7] was 45.6%; in [8], 43.7%; in experiment [9], 85.2%; in [10], 90.7%; in experiment [11], 58.9%; in experiment [12], -78.2% (active). Further, the growth is 74.1% in experiment [13]; 61.1% in [14]; 82.3% in [15]; 62% in experiment [16]; 66.7% in [17].
With `CCOC(=O)/C=C1\SC(=Nc2ccc(C#N)cc2)N(CCN2C(=O)/C(=C/C(=O)OCC)SC2=Nc2ccc(C#N)cc2)C1=O`, the growth is -26.8% (active) in experiment [1]; 5.38% (active) in experiment [2]; 84.4% in [3]; 50.8% in experiment [4]; 85.4% in experiment [5]; 23.7% in experiment [6]. Moreover, the growth in experiment [7] is 7.13% (active); in experiment [8], 63.7%; in experiment [9], 43.7%; in experiment [10] it was 21.1%; in experiment [11], 32.5%; in [12] it was 72.6%. Further, the growth is 9.61% (active) in experiment [13]; 24.4% in experiment [14]; 4.59% (active) in experiment [15]; 20.6% in [16]; 23.2% in experiment [17].
Turning to `Nc1c(C(=O)Nc2ccccc2)sc2nc3c(cc12)CN(C(=O)OCc1ccccc1)CC3`, the growth is 53.1% in experiment [1]; 68.9% in experiment [2]; 91.7% in experiment [3]; 75.4% in experiment [4]; 43.7% in experiment [5]; 56.4% in experiment [6]. The growth was 16% in [7]; 53.5% in experiment [8]; 45.6% in [9]; 68.2% in experiment [10]; 52.1% in [11]; -8.75% (active) in experiment [12]. Also, the growth in experiment [13] was 30.1%; in [14], 21.1%; in [15] it was 28.7%; in experiment [16] it was 77.5%; in experiment [17] it was 39.1%.
As to `CCc1ccc(OCc2ccccc2C(=O)Nc2ccc3nc(C)cc(N)c3c2)cc1`, the growth is -45.4% (active) in experiment [1]; -60.7% (active) in [2]; -95.4% (active) in [3]; -84.3% (active) in [4]; -97% (active) in experiment [5]; -71.5% (active) in experiment [6]. Moreover, the growth in [7] is -92.4% (active); in experiment [8], -42% (active); in experiment [9], -71.5% (active); in [10] it was -60% (active); in experiment [11] it was -91.9% (active); in experiment [12], -91.2% (active). Also, the growth in [13] was -64.3% (active); in [14] it was -70.2% (active); in [15], -99.3% (active); in [16], -76.8% (active); in experiment [17] it was -78.9% (active).
Turning to `CC(C)(C)c1nc2c(s1)c1nc(N)ncc1c1ccc(NS(=O)(=O)c3c(F)cccc3F)c(F)c12`, the growth in [1] was 68.9%; in experiment [2], 61.1%; in experiment [3], 104%; in experiment [4] it was 60.7%; in experiment [5] it was 13.7%; in [6], 38.5%. Moreover, the growth in experiment [7] is 80.7%; in [8], 60.4%; in experiment [9] it was 80.6%; in experiment [10], 42.9%; in [11] it was 77.4%; in experiment [12], 38.6%. For the same compound, the growth was 110% in experiment [13]; 89.8% in experiment [14]; 49.3% in experiment [15]; 82% in [16]; 35.5% in [17].
`CNc1cccc2c1C(=O)c1cccc(N)c1C2=O`: the growth was 38.9% in [1]; 64.5% in experiment [2]; 73.8% in experiment [3]; 57.6% in experiment [4]; 60.5% in experiment [5]; 67.5% in experiment [6]. Also, the growth was 32.2% in experiment [7]; 19.4% in [8]; 85% in [9]; 45.9% in [10]; 30.8% in experiment [11]; 36.1% in experiment [12]. The growth in [13] is 63.1%; in experiment [14] it was 25%; in experiment [15] it was 31.5%; in [16], 93.9%; in [17], 35.8%.

The record behind these values is PubChem BioAssay (NCI).
